Laboratory results reported in PubChem BioAssay (NCATS).
Inconclusive results are not listed. Activity calls are given as the source filed them. The call rests on the fitted dose curve; in most records, active means well fitted curve in the direction sought with a large enough effect; inconclusive means small, poorly fitted or top-dose-only effect, or another doubt; inactive means no such curve, though single readings can be large; an effect the other way counts as inactive or inconclusive.

Columns and labels:
HEK293 = test: Cytotoxic Profiling of Annotated Libraries Using Quantitative High-Throughput Screening (AID 1296008); conditions: Five cell lines viability, CellTiter-Glo ATP luminescence, 48-72 h; max response: stronger effect = lower value; further: nearly all actives have a fitted effect of over 60% in size
Procedure, shortened: (§1)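 Compounds were pin-transferred onto cells and incubated 48 or 72 hr at 37 degree Celsius, 95% humidity. CellTiter-Glo was added, plates sat 10 min at room temperature, then ATP-coupled luminescence was imaged as the viability read-out.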

HaCat = test: as above; conditions: Five cell lines viability, CellTiter-Glo ATP luminescence, 48-72 h; max response: stronger effect = lower value
Procedure, shortened: as §1

KB-3-1 = test: as above; conditions: Five cell lines viability, CellTiter-Glo ATP luminescence, 48-72 h; max response: stronger effect = lower value
Procedure, shortened: as §1

NIH3T3 = test: as above; conditions: Five cell lines viability, CellTiter-Glo ATP luminescence, 48-72 h; max response: stronger effect = lower value
Procedure, shortened: as §1

C33A = test: Primary qHTS to identify gynecologic anti-cancer compounds using libraries of approved drugs and bioactive compounds (AID 1345084); conditions: Gynecologic cancer cell panel viability, ATPlite luminescence, 48 h; series mostly up to 57.5 µM; further: nearly all actives have a fitted effect of over 55% in size
Procedure, shortened: (§2)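 Cells, 1,000 per well, were allowed to settle for 16 h at 37 C before compound addition. Five concentrations were tested for 48 h, and viability was read by ATPlite luminescence after 15 min at room temperature.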

CASKI = test: as above; conditions: Gynecologic cancer cell panel viability, ATPlite luminescence, 48 h; series mostly up to 57.5 µM
Procedure, shortened: as §2

Es-2 = test: as above; conditions: Gynecologic cancer cell panel viability, ATPlite luminescence, 48 h; series mostly up to 57.5 µM
Procedure, shortened: as §2

HeLa = test: as above; conditions: Gynecologic cancer cell panel viability, ATPlite luminescence, 48 h; series mostly up to 57.5 µM
Procedure, shortened: as §2

Hek293T = test: as above; conditions: Gynecologic cancer cell panel viability, ATPlite luminescence, 48 h, control line for the selectivity index; series mostly up to 57.5 µM
Procedure, shortened: as §2

JEG-3 = test: as above; conditions: Gynecologic cancer cell panel viability, ATPlite luminescence, 48 h; series mostly up to 57.5 µM
Procedure, shortened: as §2

CAOV3 = test: as above; conditions: Gynecologic cancer cell panel viability, ATPlite luminescence, 48 h; series mostly up to 57.5 µM
Procedure, shortened: as §2
On the % scale 0 is the no-effect control and ±100 the full control effect; potency means the concentration at half of the fitted maximal effect.

COC(=O)c1c(C)cc(OC(=O)c2c(C)cc(OC)cc2OC)cc1O[C@@H]1O[C@H](CO)[C@@H](O)[C@H](O)[C@H]1O
inactive: max response (HEK293) -0.971% | max response (HaCat) -0.836% | max response (KB-3-1) -1.14% | max response (NIH3T3) -1.71% | Potency (C33A) | Potency (CASKI) | Potency (Es-2) | Potency (HeLa) | Potency (Hek293T) | Potency (JEG-3)

Cc1ccc(S(=O)(=O)c2ccc([N+](=O)[O-])o2)cc1
active: Potency (HEK293) 1.03 µM | Potency (HaCat) 6.51 µM | Potency (KB-3-1) 23.1 µM | Potency (NIH3T3) 5.17 µM | Potency (C33A) 11.2 µM | Potency (CAOV3) 11.2 µM | Potency (Es-2) 8.91 µM | Potency (Hek293T) 8.91 µM

Cc1ccc(-c2ccc3ncc4c(c3n2)n(C2CCN(C(=O)[C@H](C)O)CC2)c(=O)n4C)cn1
active: Potency (HEK293) 0.082 µM | Potency (HaCat) 1.46 µM | Potency (KB-3-1) 0.116 µM | Potency (NIH3T3) 0.231 µM | Potency (C33A) 0.282 µM | Potency (CAOV3) 0.708 µM | Potency (CASKI) 0.794 µM | Potency (HeLa) 1 µM | Potency (Hek293T) 0.355 µM | Potency (JEG-3) 7.08 µM

COc1ccc(C(O)C(C)OC2OC(CO)C(O)C(O)C2O)cc1 (stereo not drawn)
inactive: max response (HEK293) 0.525% | max response (HaCat) 1.16% | outcome (KB-3-1) | max response (NIH3T3) -2.23% | Potency (C33A) | Potency (CAOV3) | Potency (CASKI) | Potency (Es-2) | Potency (HeLa) | Potency (Hek293T) | Potency (JEG-3)

COc1cc([C@H]2c3cc(O)c(OC)cc3C[C@@H](CO[C@@H]3O[C@H](CO)[C@@H](O)[C@H](O)[C@H]3O)[C@@H]2CO)ccc1O
inactive: max response (HEK293) -2.47% | max response (HaCat) -4.19% | outcome (KB-3-1) | max response (NIH3T3) -0.225% | Potency (C33A) | Potency (CASKI) | Potency (Es-2) | Potency (HeLa) | Potency (Hek293T) | Potency (JEG-3)

NC(=O)c1cccc(-c2cc(OC(=O)NC3CCCCC3)ccc2O)c1
inactive: max response (HEK293) -86.9% | max response (HaCat) 4.07% | max response (KB-3-1) -19.2% | max response (NIH3T3) -3.22% | Potency (C33A) | Potency (CAOV3) | Potency (CASKI) | Potency (Es-2) | Potency (HeLa) | Potency (JEG-3)

CO[C@H]1C[C@@H]2CC[C@@H](C)[C@@](O)(O2)C(=O)C(=O)N2CCCC[C@H]2C(=O)O[C@H]([C@H](C)C[C@@H]2CC[C@@H](OP(C)(C)=O)[C@H](OC)C2)CC(=O)[C@H](C)/C=C(\C)[C@@H](O)[C@@H](OC)C(=O)[C@H](C)C[C@H](C)/C=C/C=C/C=C/1C
active: Potency (HEK293) 0.0063 µM
inactive: max response (HaCat) -0.379% | max response (KB-3-1) 3.84% | max response (NIH3T3) -16.2% | Potency (C33A) | Potency (CAOV3) | Potency (Es-2) | Potency (HeLa) | Potency (JEG-3)
